{"source": "PubChem BioAssay (Tox21)", "note": "Inconclusive results are not listed. A call without a number means that no potency is given here. Activity calls are given as the source filed them. Calls follow the shape of the dose curve; as a rule, active = well fitted activation curve with a large enough effect in the repeat runs; inconclusive = weak or mixed curves; inactive = no such curve, though single readings can be large or run the other way."}
{"experiment": "qHTS assay for small molecules that induce genotoxicity in human embryonic kidney cells expressing luciferase-tagged ATAD5 (AID 651632); also: nearly all actives have a fitted effect of over 15% in size", "conditions": "HEK293T ATAD5-luciferase induction, 16 h; series mostly up to 83.3 µM", "outline": "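HEK293T cells carrying luciferase-tagged ATAD5 were given compound or DMSO vehicle and incubated 16 hr at 37C, 5% CO2. Luciferase activity was read after 30 min at room temperature with Amplite; a rise signals genotoxic stress.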"}
{"smiles": "CCCc1nn(C)c2c(=O)[nH]c(-c3cc(S(=O)(=O)N4CCN(C)CC4)ccc3OCC)nc12", "Potency": "inactive"}
{"smiles": "CO[C@@]1(NC(=O)CSC[C@@H](N)C(=O)O)C(=O)N2C(C(=O)O)=C(CSc3nnnn3C)CS[C@@H]21", "Potency": "inactive"}
{"smiles": "CN(C)CCN(C)CCN(C)C", "Potency": "inactive"}
{"smiles": "Cc1ccc(C(=O)Nc2ccc(S(=O)(=O)O)c3cc(S(=O)(=O)O)cc(S(=O)(=O)O)c23)cc1NC(=O)c1cccc(NC(=O)Nc2cccc(C(=O)Nc3cc(C(=O)Nc4ccc(S(=O)(=O)O)c5cc(S(=O)(=O)O)cc(S(=O)(=O)O)c45)ccc3C)c2)c1", "Potency": "inactive"}
{"smiles": "C=C(C)C(=O)OCCOCCOCCOCCOC(=O)C(=C)C", "Potency": "inactive"}
{"smiles": "OCCCCCO", "Potency": "inactive"}
{"smiles": "CO[Si](C)(OC)c1ccccc1", "Potency": "inactive"}
{"smiles": "CC1=NS(=O)(=O)c2cc(Cl)ccc2N1", "Potency": "inactive"}
{"smiles": "CCOC(=O)CCC(=O)OCC", "Potency": "inactive"}
{"smiles": "CC1(C)[C@@H]2CC[C@@]1(C)[C@H](O)C2", "Potency": "inactive"}
{"smiles": "CCCC(C)C(=O)OCC", "note": "(centres undefined)", "Potency": "inactive"}
{"smiles": "CCCCS(=O)(=O)N[C@@H](Cc1ccc(OCCCCC2CCNCC2)cc1)C(=O)O", "Potency": "inactive"}
{"smiles": "c1coc(CNc2ncnc3nc[nH]c23)c1", "Potency": "inactive"}
{"smiles": "CCOC(=O)COc1cc(-n2ncc(C(F)(F)F)c(C)c2=O)c(F)cc1Cl", "Potency": "inactive"}
{"smiles": "CC(C)CCCO", "Potency": "inactive"}
{"smiles": "CC(=O)N1C[C@H](O)C[C@H]1C(=O)O", "Potency": "inactive"}
{"smiles": "O=S(=O)(O)c1cccc2c(S(=O)(=O)O)cccc12", "Potency": "inactive"}
{"smiles": "C=CN1CCCCCC1=O", "Potency": "inactive"}
{"smiles": "C[N+]1(C)[C@@H]2CC(OC(=O)[C@H](CO)c3ccccc3)C[C@H]1[C@@H]1O[C@@H]12", "note": "(some centres undefined)", "Potency": "inactive"}
